Mtb MbtI inh = MbtI salicylate synthase inhibitors, primary screen, biochemical, fluorescence intensity; P9WFX0; inhibition, % (test concentration not listed); purified MbtI enzyme, fluorescence intensity read-out; actives 0.89% (n = 100,000); AID 493033, 2011; in the data active means inhibition mostly above about 56%, no sharp cut-off; inactive means mostly below about 77%
MenB inh = M. tuberculosis MenB inhibitors, primary screen, biochemical, absorbance; MenB enzyme assay, absorbance read-out; inhibition, % (concentration not given with the values); actives 0.43% (n = 100,000); AID 540299, 2011; in the data active means inhibition above about 21%, passing the limit was not always enough
AID504770 = growth inhibition of E. coli YBA685, primary screen, V. cholerae RctB inhibitors; z-score (test concentration not listed); actives 0.27% (n = 130,000); E. coli YBA685 rctB-dependent plasmid, OD600 growth, 3 h; stronger effect = lower value; in the data active means z-score below about -2, passing the limit was not always enough
PV pol inh = poliovirus RdRp elongation inhibitors, primary screen, biochemical, fluorescence polarization, total intensity; actives 0.66% (n = 150,000); poliovirus polymerase elongation; stronger effect = lower value; % elongation, % (compound at 16.7 µg/mL); AID 588519, 2011; in the data active means % elongation below about 90%
Target sequence (P03300 1749-2209 limits assumed): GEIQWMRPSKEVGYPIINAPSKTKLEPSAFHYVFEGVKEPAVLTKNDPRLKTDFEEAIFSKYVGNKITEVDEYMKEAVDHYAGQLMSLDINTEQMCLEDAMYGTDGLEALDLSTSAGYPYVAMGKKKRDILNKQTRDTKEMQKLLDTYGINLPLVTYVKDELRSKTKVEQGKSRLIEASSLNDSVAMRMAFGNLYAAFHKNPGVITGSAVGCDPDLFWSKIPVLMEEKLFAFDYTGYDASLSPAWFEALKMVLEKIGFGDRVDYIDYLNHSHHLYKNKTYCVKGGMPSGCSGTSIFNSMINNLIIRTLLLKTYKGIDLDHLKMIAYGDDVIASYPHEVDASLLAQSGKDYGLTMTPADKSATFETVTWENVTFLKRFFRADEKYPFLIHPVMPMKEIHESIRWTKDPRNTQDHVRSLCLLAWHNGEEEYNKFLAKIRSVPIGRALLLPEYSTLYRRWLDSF
The depositor's hits bear a star; x = not tested or not shown; ! = repeats disagree. Hits are enriched below; roughly 1.4% of the tested compounds scored in any of these assays.

SMILES | Mtb MbtI inh | MenB inh | AID504770 | PV pol inh
CCOc1ccc(C(=O)Cc2ccc3oc(C(=O)O)cc3c2)c(O)c1 | 11 | 5 | 0.2 | 101
CCc1ccc(NC(=O)NC2CCN(Cc3ccccc3)CC2)cc1 | -11 | -34 | 2 | 103
CC1=NN(c2ccccc2)C(=O)C1(C)N (stereo not drawn) | -1 | -10 | 0.95 | 105
O=C1CSc2nnc(-c3ccccc3)n21 | 0 | 9 | 0.3 | 54*
CN(C(=O)CSc1n[nH]c(=O)[nH]c1=O)c1ccccc1 | -3 | -3 | 0.15 | 102
CCn1c(O)c(N=NC(N)=S)c2ccccc21 | 78 | -66 | 0.05 | 76*
Cc1c(Cl)cccc1N1C(=O)C=CC1=O | 99* | x | -2.6* | 102
CC1=C/C(=N\S(=O)(=O)c2ccccc2)C=CC1=O | 101* | -27 | -0.9 | 103
Fc1ccc(C(c2nnnn2Cc2ccccc2)N2CCSCC2)cc1 (stereo not drawn) | -6 | 0 | -0.1 | 102
CCc1nnc(NC(=O)C2CCCCC2)s1 | 100* | -19 | -0.65 | 101
O=c1c2ccccc2nc(/C=C/c2cccc3ccccc23)n1-c1ccc(Cl)cc1 | x | x | x | 113
Cc1ccc(C(=O)c2sc(Nc3ccc(F)cc3)c(C#N)c2N)cc1 | x | x | x | 77*
O=C1C=CC(=NS(=O)(=O)c2ccc(C(=O)O)cc2)C=C1 | 91* | 13 | -0.55 | 99
CCCn1c2c(c(O)c(C(=O)Nc3ccccc3F)c1=O)CCCC2 | -3 | 48* | -0.45 | 101
Cc1ccc(S(=O)(=O)NCCSc2cc(C(F)(F)F)nc3ccccc23)cc1 | -1 | 1 | 0.4 | 103
CCOC(=O)CC(NC(=O)Cn1nnc(-c2ccc(C(F)(F)F)cc2)n1)c1ccc(OC)cc1 (stereo not drawn) | x | x | x | 100
c1ccc2oc(SCCSc3nc4ccccc4o3)nc2c1 | x | -1 | 0 | 106
COc1ccc2c(c1)nc(SCC(C)O)n2C (stereo not drawn) | 2 | x | 0.4 | 98
NS(=O)(=O)c1ccc(CCn2c(=S)[nH]c3ccccc3c2=O)cc1 | 7 | 3 | -0.35 | 100
CCOC(=O)c1c(CN2CCOCC2)n(C)c2ccc(O)cc12 | x | -1 | 0.65 | 68*
CCOc1ccccc1NC(=O)N(Cc1ccc(C)o1)C1CCN(C(C)=O)CC1 | x | x | x | 114
c1ccc2c(c1)Nc1ccccc1S2 | 10 | -20 | -0.05 | 102
CN(C)S(=O)(=O)c1cccc(-c2nnc3n2N=C(c2ccccc2)C(CC(=O)O)S3)c1 (stereo not drawn) | 99* | 0 | -0.6 | 75*
CC1CCN(S(=O)(=O)c2ccc(C(=O)NCc3ccco3)cc2)CC1 | x | -14 | -0.3 | 89*
CN1C(=O)C2C=CC=CC2NC1=S (stereo not drawn) | 44 | -73 | 0.5 | 87*
SMILES | Mtb MbtI inh | MenB inh | AID504770 | PV pol inh
Cc1n[nH]c(=O)nc1NCCN(C)C | x | -3 | -1.2 | 106
O=C1C=CC(=O)c2c(O)cccc21 | -21 | 7 | 0.85 | 87*!
CC1(NS(C)(=O)=O)CC=CC1 | 1 | 29* | 2.2 | 102
CCOC(=O)CCc1c(C)nc2ncnn2c1C | -1 | x | 2 | x
CCOC(=O)c1cc(C(=O)O)nn1C | -2 | 28* | 0.05 | 101
CCC(=O)NC(c1c(C)[nH]n(-c2ccccc2)c1=O)(C(F)(F)F)C(F)(F)F | x | 0 | -3.2* | 107
S=C(c1c[nH]c2ccccc12)N1CCCC1 | -2 | -30 | 0.25 | 102
CCN(CC)c1ncc2c(=S)[nH]c(=S)[nH]c2n1 | -6 | -9 | -0.1 | 100
COc1ccc(NC(=O)Cn2cc(C#N)c3ccccc32)cc1 | -11 | -1 | 0.15 | 99
COC(=O)c1sc(=S)n(-c2cccc(OC)c2)c1N | 96* | -15 | -0.8 | 97
O=C(O)CC1(O)c2ccccc2C(=O)N1Cc1ccccc1 (stereo not drawn) | x | -37 | 1.6 | 90*
COC(=O)C1CCN(C(c2ccc(F)cc2)c2ccc(F)cc2)CC1 | 1 | 20* | -0.2 | 100
C#CCSc1nnc2[nH]c(=O)cc(CCC)n12 | 34 | -16 | -1.2 | 101
NNc1nnc(-c2ccccc2)c(-c2ccccc2)n1 | 73* | -41 | 3 | 100
Cc1ccc(NC(=O)CN2C(=O)C(c3ccc(C(C)(C)C)cc3)=NC2(C)C)cc1 | x | x | x | 32*
CN1C(=O)Cc2cc(S(=O)(=O)CCC(=O)Nc3ccccc3)ccc21 | x | x | x | -22*
Cc1sc2nc(CC(=O)N3CCCC3)[nH]c(=O)c2c1C | 67 | -53 | 0.95 | 75*
COc1cccc(C2=C(C(C)=O)Sc3nncn3N2C(C)=O)c1 | x | x | x | 87*
CCCCn1c(=S)[nH]c2sc3c(c2c1=O)CCCC3 | 2 | -47 | -0.15 | 100
O=c1[nH]c(=O)c2nc3cc(C(F)(F)F)ccc3nc2[nH]1 | 2 | -10 | -1.6 | 85
CN=C1SC(CC(=O)Nc2ccccc2)C(=O)N1C (stereo not drawn) | -8 | -8 | 0.4 | x
O=S1(=O)N=C2CCCCCN2C(c2ccc(Br)cc2)N1 (stereo not drawn) | -4 | 4 | -0.15 | 22*
N#Cc1ccc(NC(=O)CCC(=O)c2cccs2)cc1 | 0 | -10 | 1.3 | 83*
COc1ccccc1NC(=O)c1sc2nc(-c3cc4ccccc4oc3=O)[nH]c(=O)c2c1C | x | x | x | 102
COC(=O)C1=C(C)Nc2ccccc2S1 | 58* | -11 | 1.2 | 107
SMILES | Mtb MbtI inh | MenB inh | AID504770 | PV pol inh
CCc1cc(C(=O)O)n(C)n1 | 3 | 29* | 0.45 | 102
O=C1COc2ccc(-c3csc(=Nc4ccc(F)cc4)n3/N=C/c3ccc(O)c(O)c3)cc2N1 | 6 | -60 | -0.15 | 83*
COC(=O)C1C(=O)CC(=O)CC1c1ccco1 (stereo not drawn) | 1 | 40* | 1.2 | 100
COc1ccc(N2CCN(S(C)(=O)=O)CC2)cc1 | -2 | 40* | 0.6 | 101
O=C(O)CSCC(=O)Nc1cccc2ccccc12 | 11 | 36* | 0.4 | 100
FC(F)(F)c1n[nH]c(=S)n1/N=C/c1c[nH]c2ccccc12 | x | -5 | 0.25 | 95
N#CSC12CN3CN(CN(C3)C1)C2 | 6 | 33* | 0.2 | 99
O=C(Nc1nnc(C2CC2)s1)c1ccc2c(c1)OCO2 | x | x | 0.1 | x
CN(C)C(CNC(=O)c1cccc(OC(F)F)c1)c1ccco1 (stereo not drawn) | 3 | -32 | 2 | x
O=C1[C@H]2CSC3(C(=O)c4ccccc4C3=O)N2C(=O)[C@H]2CSC3(C(=O)c4ccccc4C3=O)N12 | 100* | -5 | -0.35 | 99
CCn1c(=O)c2cc(C(=O)N(Cc3ccccc3)C(C)C)sc2c2ccccc21 | 38 | -10 | -0.05 | 100
CCCCCCCCCCCCCCCCCCc1ccc(C(=O)/C=C/C(=O)O)cc1 | 9 | -4 | x | 98
CCN(CC)S(=O)(=O)c1cccc(-n2sc3ccccc3c2=O)c1 | 100* | -19 | 0.4 | 108

Source: PubChem
